In ChEMBL document CHEMBL1201862, “PubChem BioAssay data set” (2004) one finds GI50 data, which are given here for eleven substances.

Hit rate of the full screen: of about 57,000 sequences, about 3,700 (6.5%) were called active. Cut-off read from the data, not from the text of the source: active = GI50 up to about 1.1 µM and inactive = higher. These entries were drawn from the full list. Results with a measured potency or affinity are listed apart.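 Results reflect a 48-hour exposure of cells in 96-well plates to compound at five concentrations. GI50 is the concentration that inhibits growth by half.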

The test system of this experiment is ACHN. As to the kind of experiment: NCI tumour cell line growth inhibition, 48 h.
For the substance CISPLATIN, CHEMBL11359, the GI50 was found to be 1.22 µM.
The value for “cis-Bis[[(trimethylsilyl)methyl]amino]tetrachloroplatinum(IV), CHEMBL2146191” was 6.25 µM.
“[Bis(aminomethyl)dimethylsilane]dichloroplatinum (II), CHEMBL2146201”: the GI50 was found to be 12.6 µM.
The same measure for “[Bis(aminomethyl)tetramethylenesilane]dichloropaltinum(II), CHEMBL2146205”: 12.3 µM; for “[Bis(aminomethyl)pentamethylenesilane]dichloropaltinum(II), CHEMBL2146202”: 1.63 µM.
For the substance “mu-(1,7-nanodiamine-N,N')bis-(cis-aminedichloroplatimum (II)), CHEMBL2146215”, the GI50 came out at 27.8 µM.
As to “[Bis(aminomethyl)ethylmethylsilane]tetrachloroplatinum(IV), CHEMBL2146192”, the GI50 turned out to be 2.67 µM.
The same measure for “[Bis(aminomethyl)pentamethylenesilane]tetrachloropaltinum(IV), CHEMBL2146204”: 1.79 µM.
The value for “[Bis(aminomethyl)tetramethylenesilane]tetrachloropaltinum(IV), CHEMBL2146189” was 3.69 µM.
The value for “[Bis(aminomethyl)dimethylsilane]tetrachloroplatinum(IV), CHEMBL2146190” was 4.84 µM; that for “[Bis(aminomethyl)diethylsilane]tetrachloroplatinum(IV), CHEMBL2146203” was 2.99 µM.
